mHTT-CaM PPI inh = mHTT-calmodulin interaction abrogation | AlphaScreen His-mHTT/GST-CaM binding, luminescence | 190,000 tested, 3.6% active | inhibition, % at 15 µM | P42858
Pf apPOL inh = Pf-apPOL DNA polymerase inhibition. 210,000 tested, 0.25% active. Recombinant Pf-apPOL, molecular beacon fluorescence, 1.5 h. inhibition, % at 10 µM
Numbers stand for hits; . = inactive; / = not tested or not shown. Hits are enriched below; roughly 3.5% of the tested compounds scored in any of these assays. No stated cut-off is given here; in the data, active means inhibition above about 50%; inactive means the rest.

SMILES | mHTT-CaM PPI inh | Pf apPOL inh
O=C(Cc1cccs1)N1CCC(n2c(C3CCCC3)nc3cccnc32)C1 (configuration not stated) | . | .
Cc1cc(S(=O)(=O)NCc2ccccc2)c(C)c(S(=O)(=O)c2ccccc2)c1 | . | .
O=C(C=Cc1ccco1)c1ccc(O)cc1 | . | .
CCNC(=O)/C(=C\c1ccc(Br)cc1)NC(=O)c1ccco1 | . | .
O=C1c2ccccc2C(=O)C2C3c4ccccc4C(c4ccccc43)C12 (configuration not stated) | . | .
CCC(C)c1ccccc1OCC(O)CNC(C)(C)C(C)(C)C (configuration not stated) | 99.9 | .
OC(COc1ccc(C23CC4CC(CC(C4)C2)C3)cc1)CN1CCCCC1 (configuration not stated) | 100.1 | .
COc1ccc(C)cc1NC(=O)Cn1ccc2c(=O)[nH]ccc21 | . | 73
CC1(O)NC(C(C#N)C#N)=C(C#N)C(c2ccc(F)cc2)C1[n+]1ccccc1 (configuration not stated) | . | .
COc1ccc(NC(=O)CSc2nnc(C)s2)cc1 | . | .
CCN(CC)Cc1c(O)ccc2c1OC(=Cc1ccc(C)cc1)C2=O | . | .
COc1ccc(-c2nc3cccnc3n2C2CCN(C(=O)c3cc(F)cc(F)c3)C2)cc1 (configuration not stated) | 52.7 | .
Nc1nc[nH]c(=O)c1[N+](=O)[O-] | . | .
N#Cc1nc(COc2ccccc2Cl)oc1NCc1cccnc1 | . | .
COc1ccc(C)cc1NCc1ccc([N+](=O)[O-])cc1 | 85.5 | .
CCOC(=O)C(=NNc1ccccc1)C(C)=N | / | .
CCOC(=O)c1cccc(NC(=O)N2CC3CCCN3c3ccccc32)c1 (configuration not stated) | 77.5 | .
COc1cc(/C=C2/C(=O)N(c3ccccc3)N=C2C)cc([N+](=O)[O-])c1O | 57 | .
COc1ccc(N=C2C(=O)Nc3ccc(Br)cc32)cc1 | . | .
O=c1oc2ccc(O)cc2s1 | . | /
CCCC1CCc2c(sc(NC(=O)c3ccncc3)c2C(N)=O)C1 (configuration not stated) | . | 66
CCCC[C@H]1[C@@H]2C[C@H]([C@H]3CCCCN31)[C@H](OC(=O)Nc1ccc(C(F)(F)F)cc1)C2 | . | .
O=C1CC(c2ccco2)CC2=C1C(c1ccc(Cl)cc1)C1=C(N2)c2ccccc2C1=O (configuration not stated) | 64.0 | .
O=C(NCC1CCN(C(=O)Oc2ccccc2)CC1)c1cc(-c2ccco2)on1 | . | .
CC1=NN(c2ccccc2)C(=O)/C1=C/c1ccc(O)c(Cl)c1 | . | .
SMILES | mHTT-CaM PPI inh | Pf apPOL inh
CCOC(=O)N1CCN(CCC(=O)Nc2ccc(Cl)cc2)CC1 | . | .
COc1ccc(CNC(=O)c2cc(-c3cccnc3)nc3ccccc23)cc1 | 70.0 | .
Cc1cc(Br)ccc1OCCOCCn1ccnc1 | . | .
Clc1cccc2sc(NCCCn3ccnc3)nc12 | . | .
Cc1cccc(-c2noc(CS(=O)(=O)c3ccccc3)n2)c1 | . | .
Cc1ccc(CNC(=O)c2ccc3c(c2)nc2n3CCCCC2)cc1 | . | .
Cc1cc(C)nc(SCCCn2c(=O)[nH]c3ccccc32)n1 | . | .
COc1cccc(CNC(=O)c2ccn3c(-c4cc(F)cc(F)c4)nnc3c2)c1 | . | .
CCCC(=O)Nc1nc(-c2ccccc2)cs1 | . | .
O=C(c1cccs1)N1CCCC(c2ccnc(Nc3ccc(F)cc3)n2)C1 (configuration not stated) | . | .
COc1ccc(C=C2Oc3cc(C)cc(O)c3C2=O)cc1 | . | .
Cc1nc2c(C(=O)NCCc3ccc(Cl)cc3)c[nH]n2c(=O)c1Cc1ccccc1F | 74 | .
C[C@@H](c1ccccc1)N1C[C@H](COCc2ccccc2)Oc2cc(N3CC[C@H](N(C)C)C3)ccc2S1(=O)=O | 100.1 | .
COc1ccc(/C=C/C2=NC(=C\c3ccccc3OC)/C(=O)O2)cc1 | . | .
Cc1cccc2sc(NC(=O)c3csc(Nc4ncccn4)n3)nc12 | . | .
Cc1nn(Cc2ccc(Cl)c(Cl)c2)c(C)c1NC(=O)c1cc(-c2ccco2)on1 | 57.0 | .
O=C(O)c1cc(NS(=O)(=O)c2ccc(Cl)cc2)cc(C(=O)O)c1 | . | 71
CCc1noc(-c2cccnc2N2CCCN(C(=O)c3cc(OC)cc(OC)c3)CC2)n1 | . | .
CCSc1ccsc1C1C(C#N)=C(N)N(c2ccc([N+](=O)[O-])cc2)C2=C1C(=O)CCC2 (configuration not stated) | 51.0 | .
CCCn1cnnc1C1CCCCN1C(=O)CCc1ccccc1OC (configuration not stated) | . | .
CN1CCc2cc(C(CNC(=O)c3ccccc3Br)N3CCOCC3)ccc21 (configuration not stated) | . | .
CCSC1=N/C(=C\c2c(OC)cc(OC)cc2OC)C(=O)S1 | . | .
CCOc1ccccc1NC(=O)c1ccccc1Cl | . | .
Cc1ccccc1CN1C(=O)/C(=C/C(=O)NCCc2ccccc2)Sc2ccccc21 | 51 | .
COc1ccc(C2C3=C(Nc4ncnn42)c2ccccc2OC3c2cccc(OC)c2)cc1 (configuration not stated) | 56 | .

Compound activity as filed in PubChem BioAssay.
